Compound activity as filed in PubChem.
JMJD2A Tudor: qHTS Assay for Inhibitors of JMJD2A-Tudor Domain; Potency, µM (doses to about 114 µM), for inactives: top-dose activity change, negative = inhibition, usual class: inhibitors; 390,000 tested, 4.4% active; AlphaScreen JMJD2A-Tudor / H3K4me3 peptide binding; note: % is set by controls: 0 for no effect and ±100 for the full control effect; nearly all actives have a fitted effect of over 50% in size
PLK1 PBD block: qHTS for Inhibitors of PLK1-PDB (polo-like kinase 1 - polo-box domain): Primary Screen. Serine/threonine-protein kinase PLK1 (Homo sapiens), P53350. Plk1 PBD binding of FITC phosphopeptide, fluorescence polarization. Potency, µM, inactives show max response, negative = inhibition, hits mostly inhibitors. 360,000 tested, 2.8% active. AID 720504, 2013; note: series mostly up to about 57 µM; % is set by controls: 0 for no effect and ±100 for the full control effect; nearly all actives have a fitted effect of over 65% in size
BAZ2B inh: qHTS Assay for Inhibitors of BAZ2B; Bromodomain adjacent to zinc finger domain protein 2B (Homo sapiens), Q9UIF8; AlphaScreen BAZ2B-H3K14Ac peptide displacement; Potency, µM (titrated, usually from 114 µM), without a hit: at the highest dose activity change, negative = inhibition, hits mostly inhibitors; 360,000 tested, 4.4% active; AID 504333, 2011; note: % is set by controls: 0 for no effect and ±100 for the full control effect; nearly all actives have a fitted effect of over 60% in size
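Complex of BAZ2B and biotin-H3K14Ac (50 nM apiece) forms over 30 min at RT, then faces library compounds up to 110 uM for another 30 min; AlphaScreen beads added, 20 min dark incubation, luminescence read.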
G9a inh: qHTS Assay for Inhibitors of Histone Lysine Methyltransferase G9a; 350,000 tested, 8.8% active; Potency, µM (highest dose often 102 µM), without a hit: at the highest dose activity, negative = inhibition, usual class: inhibitors; G9a H3K9 monomethylation, AlphaScreen, 2 h; Histone-lysine N-methyltransferase EHMT2 (Homo sapiens), Q96KQ7; note: % is set by controls: 0 for no effect and ±100 for the full control effect; nearly all actives have a fitted effect of over 75% in size
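G9a (20 nM) was preincubated 15 min with compound, then reacted 2 h at room temperature with 500 nM biotin-H3K9 peptide and 20 µM SAM. Monomethyl-H3K9 detected by AlphaScreen using anti-H3K9me1 antibody.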
HP1b binding inh: HTS for Inhibitors of HP1-beta Chromodomain Interactions with Methylated Histone Tails; AlphaScreen HP1-beta / biotin-H3K9me3 peptide binding; AID 540317, 2011; 390,000 tested, 0.56% active; Potency, µM (top dose mostly 114 µM), inactives show top-dose activity change, negative = inhibition, most hits filed as inhibitors; Chromobox protein homolog 1 (Homo sapiens), P83916; note: nearly all actives have a fitted effect of over 70% in size
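Compound inhibition of the preformed complex between 50 nM HP1-beta and 50 nM biotinylated H3K9me3 peptide was read by AlphaScreen. Buffer was PBS pH 7.4 with 0.01% Tween-20. Incubations ran 30 min at room temperature, with 10 ug/mL donor/acceptor beads.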
ALOX12 inh: Primary qHTS assay for inhibitors of human arachidonate 12S-lipoxygenase (ALOX12): Round 2 | Polyunsaturated fatty acid lipoxygenase ALOX12 (Homo sapiens), P18054 | purified 12hLO, xylenol orange hydroperoxide absorbance | Potency, µM (top dose mostly 108 µM), for the others: at the top dose activity change, negative = inhibition, hits mostly inhibitors | 580,000 tested, 1.1% active | AID 1671190, 2021; note: % is set by controls: 0 for no effect and ±100 for the full control effect
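Purified human 12hLO (150 nM final) in 25 mM Hepes, 0.01% Triton X-100, pH 7.0 was preincubated 15 min at room temperature with compound. Then 40 uM arachidonic acid was added, 30 min. Hydroperoxide was read by Fe-XO absorbance ratio 573/405 nm.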
* marks the source's active call; other numbers are inactive results; ? = inconclusive; · = no result given; [ ] = another dose, or the depositor's remark. Compounds with a hit are over-represented: about 9% of the library has one in this group of screens. Calls come from the whole dose curve; as a rule, active = well fitted curve in the direction sought with a large enough effect; inconclusive = small, poorly fitted or top-dose-only effect, or another doubt; inactive = no such curve, though single readings can be large; an effect the other way counts as inactive or inconclusive. Potency is the fitted concentration of half-maximal effect.

SMILES	JMJD2A Tudor	PLK1 PBD block	BAZ2B inh	G9a inh	HP1b binding inh	ALOX12 inh
C=C(C)C1CC=C(CN2CCN(Cc3ccccc3)CC2)CC1 (stereo not given)	-22%	-7%	-35%	?	41%	?
C(=NN=C1c2ccccc2-c2ccccc21)c1c[nH]c2ccccc12	22µM*	4%	·	·	?	-14%
COc1ccc(-n2c(CN3CCN(c4ccccc4OC)CC3)nc3ccc([N+](=O)[O-])cc3c2=O)c(OC)c1	?	-5%	?	45µM*	5%	5%
O=C(Cc1ccccc1)NN1C(=O)/C(=C/c2ccc(C(=O)O)cc2)SC1=S	-17%[11.4 µM]	-14%	-16%	·	31%	-8%
COC(=O)CSc1nc(N2CCOCC2)c2c(c1C#N)CC(C)(C)OC2	3%	-8%	?	?	35%	102%
CC(=O)c1sc(NC(C)c2ccccc2)nc1C (stereo not given)	-5%	-2%	-20%	9%	15%	17%
Cc1ccc(OCc2nc(C#N)c(NCc3ccco3)o2)cc1	?	-5%	35µM*	50µM*	-9%	?
Cc1ncoc1C(=O)Nc1ncc([N+](=O)[O-])s1	40µM*	?	?	4.5µM*	?	?
c1ccc(Cc2nn3c(COc4ccccc4)nnc3s2)cc1	?	4.2µM*	-28%	5µM*	?	?
COc1ccc(Cl)cc1NC(=O)CN1CCN(S(=O)(=O)c2ccc(F)cc2)CC1	-7%	-4%	-10%	5%	26%	2%
CCOC(=O)c1cc(CC)sc1N1C(=O)CC(Sc2ccccc2C(=O)O)C1=O (stereo not given)	-26%	?	63µM*	1.8µM*	24%	?
COc1ccccc1N1CCN(c2nnc(-c3ccc(F)cc3)c3ccccc23)CC1	-18%	-8%	-9%	2%	7%	12%
CC(Oc1ccccc1)C(=O)NC1=NCCS1 (stereo not given)	32µM*	-12%	-28%	?	18%	?
CC1=C(C(=O)Nc2ccccc2C(=O)NCCCN2CCN(C)CC2)SCCO1	-11%	-16%	-5%[57.1 µM]	13%	12%	9%
O=C(CS(=O)c1ccc(C(F)(F)F)cc1[N+](=O)[O-])Oc1ccccc1 (stereo not given)	-17%[11.4 µM]	27µM*	?	50µM*	-37%	?
CN(C)/C=C/C(=O)c1cnc(-c2ccccc2Cl)s1	-31%	-4%	-36%	-28%	18%	8.9µM*
CC1=NN(C(=O)c2ccc(Br)cc2)C(O)(C(F)(F)OC(F)(F)F)C1 (stereo not given)	-18%	-5%	-10%	35%	30%	0%
CCOc1ccc(-c2[nH]ncc2-c2ccc(Br)cc2)c(O)c1	·	·	·	·	·	28µM*
O=C(N/N=C/c1ccc(O)c(O)c1)c1ccc(-n2cnnn2)cc1	?	-8%	50µM*	?	-12%	?
CC1CC1C(=O)OCc1cc(=O)n2cc(Br)ccc2n1 (stereo not given)	-9%	-2%	-10%	?	19%	75%[57.4 µM]
O=C(Nc1ccc(C(O)c2ccccc2)cc1)[C@H]1C[C@H](O)[C@@H](CO)O1 (stereo not given in full)	·	2%	·	·	·	-13%
CC1(C)CC(=O)C(CC2C(=O)CC(C)(C)CC2=O)C(=O)C1	-9%	-21%	-3%	22µM*	28%	0%
O=C(NCc1ccco1)c1ccc([N+](=O)[O-])o1	56µM*	?	45µM*	45µM*	?	355%
CNC(=O)c1c(NC(=O)c2ccc(S(=O)(=O)N3CCCCC3C)cc2)sc2c1CCN(C)C2 (stereo not given)	-8%	29%	6%	·	29%	?
CC(C)(C)c1cnnn1-c1ccc(C=O)cc1	-11%	-10%	3%	1%[59 µM]	13%	-6%
SMILES	JMJD2A Tudor	PLK1 PBD block	BAZ2B inh	G9a inh	HP1b binding inh	ALOX12 inh
CCC(CC)c1nnc(NC(=O)C2CC(c3ccccc3)=NO2)s1 (stereo not given)	·	·	·	·	·	-1%
CCN(CC(=O)Nc1ccc(N2CCOCC2)cc1)C(=O)c1ccc(C#N)cc1	-14%	-4%	-9%	45µM*	6%	0%
CCS(=O)(=O)NCC(c1cccnc1)N1CCN(c2ccccc2OC)CC1 (stereo not given)	-15%	-1%	1%	?	45%	-1%
Cc1noc([C@@H](C)NC(=O)Nc2ccc(Cl)cc2)c1C(=O)O	·	·	·	·	·	20µM*
O=c1c2ccccc2nc(-c2ccco2)n1/N=C/c1ccccc1O	-21%	-10%	1%	0%[59 µM]	31%	153%
Cc1ccc(OCCC(=O)OCC(=O)Nc2ccc3c(c2)OCO3)cc1	-20%	4%	-2%	-29%	30%	3%
CCn1nnnc1NC(=O)c1ccc2ccccc2c1	-7%	-5%	0%	·	27%	2%
COc1ccccc1CCC(=O)Nc1ccc(S(=O)(=O)Nc2cc(C)nc(C)n2)cc1	-7%	-7%	6%	50µM*	22%	?
Cc1ccc(C(OCC(O)CNCc2ccc(F)cc2)c2ccccc2)cc1 (stereo not given)	79µM*	?	40µM*	?	-34%	?
CN(C)c1ccc(NC(=O)CSc2nc(C3CC3)nc3ccccc23)cc1	?	-4%	-11%	4.5µM*	-5%	?
Cc1ncsc1C(=O)N1CCC2(CC1)OC(=O)N(Cc1ccccc1)C2(C)c1cccnc1 (stereo not given)	·	·	·	·	·	4%
Cc1nn(CCC(=O)NNC(=S)Nc2ccc([N+](=O)[O-])cc2)c(C)c1[N+](=O)[O-]	-33%	?	-26%	8.9µM*	-2%	-12%
O=C(Nc1ccc(F)c(Cl)c1)Nc1ccc(Cl)cn1	?	15µM*	-7%	·	17%	-2%
COc1cc(N(Cc2ccccc2)Cc2ccccc2)c2ncn(C(C)C)c2c1	?	0%	?	16%[2.33 µM]	10%	-7%
COc1ccc(C2C(C#N)=C(N)OC3=C2C(=O)CCC3)cc1Cn1nc(C)c([N+](=O)[O-])c1C (stereo not given)	-25%	-6%	-21%	-46%[59 µM]	2%	424%
